From PubChem BioAssay (NCI)
The panel holds about 79,000 compounds, 15% with a hit somewhere; the sample as a whole holds those more often. Calls of active or inactive are those of the source. Cut-off read from the data, not from the text of the source: active = growth inhibition above about 70%; inactive = the rest.

Tests used:
[1] = NCI Yeast Anticancer Drug Screen. Data for the rad52 strain (AID 147);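 note: 0% = growth of vehicle-treated control cultures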; conditions: S. cerevisiae rad52 mutant growth inhibition, stronger effect = higher value
How it was run: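 Screen used a yeast mutant impaired in DNA repair. After compound exposure, growth was measured. Values reflect inhibition compared with vehicle-treated cells.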

[2] = NCI Yeast Anticancer Drug Screen. Data for the wt1 strain (AID 149);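 note: 0% = growth of vehicle-treated wt1 cultures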; conditions: S. cerevisiae wt1 strain (SPY 50644) growth inhibition, stronger effect = higher value
How it was run: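 Compounds are added to wt1 yeast cultures. Growth is then measured. Inhibition is expressed relative to vehicle-treated controls.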

[3] = NCI Yeast Anticancer Drug Screen. Data for the rad50EPP+ strain (AID 151);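 note: 0% = growth of vehicle-treated control cultures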; conditions: S. cerevisiae rad50 mutant strain, stronger effect = higher value
How it was run: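 Exposing the rad50EPP+ strain to each compound, growth was compared with vehicle-only cultures to give inhibition.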

[4] = NCI Yeast Anticancer Drug Screen. Data for the mgt1 strain (AID 153); conditions: S. cerevisiae mgt1 mutant growth inhibition, stronger effect = higher value
How it was run: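 Genetically defined yeast (mgt1) treated with compound; inhibition of growth expressed against vehicle-treated controls.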

[5] = NCI Yeast Anticancer Drug Screen. Data for the rad50 strain (AID 155);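 note: 0% = growth of vehicle-only cultures of the same strain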; conditions: S. cerevisiae rad50 strain growth inhibition, stronger effect = higher value
How it was run: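 Inhibition values express reduced yeast growth in compound-treated cultures relative to vehicle-treated controls.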

[6] = NCI Yeast Anticancer Drug Screen. Data for the mec2-1 strain (AID 157); conditions: S. cerevisiae mec2-1 strain, stronger effect = higher value
How it was run: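 Readout is yeast growth inhibition, normalised to vehicle-treated controls, in the mec2-1 strain exposed to compound.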

[7] = NCI Yeast Anticancer Drug Screen. Data for the rad14 strain (AID 159);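 note: 0% = growth of vehicle-treated control cultures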; conditions: S. cerevisiae rad14 strain growth inhibition, stronger effect = higher value
How it was run: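 A mutant yeast strain defective in DNA damage repair is treated with compound; inhibition of its growth is scored against untreated, vehicle-exposed cultures.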

[8] = NCI Yeast Anticancer Drug Screen. Data for the sgs1 mgt1 strain (AID 161);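 note: 0% = growth of cultures given vehicle only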; conditions: S. cerevisiae sgs1 mgt1 strain, stronger effect = higher value
How it was run: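 Percent growth inhibition was derived by comparing compound-exposed mutant yeast with vehicle-exposed cultures. The strain carries alterations in DNA damage repair.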

[9] = NCI Yeast Anticancer Drug Screen. Data for the CLN2oe strain (AID 163);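 note: 0% = growth of vehicle-only control cultures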; conditions: S. cerevisiae CLN2oe strain, stronger effect = higher value
How it was run: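 Values reflect how much compound exposure reduced yeast growth, referenced to vehicle-exposed cells. Assay organism is a strain with a defined genetic change affecting cell-cycle control.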

[10] = NCI Yeast Anticancer Drug Screen. Data for the cln2 rad14 strain (AID 165);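 note: 0% = growth equal to vehicle treated cultures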; conditions: S. cerevisiae cln2 rad14 strain, stronger effect = higher value
How it was run: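 Relative to vehicle controls, growth inhibition of compound-treated cln2 rad14 yeast was recorded.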

[11] = NCI Yeast Anticancer Drug Screen. Data for the bub3 strain (AID 167); conditions: S. cerevisiae bub3 mutant strain, stronger effect = higher value
How it was run: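 Steps: expose the mutant yeast strain to compound; grow alongside vehicle-treated cultures; measure growth; express inhibition against the vehicle cultures.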

[12] = NCI Yeast Anticancer Drug Screen. Data for the wt2 strain (AID 169);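 note: 0% = growth of vehicle-treated yeast cultures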; conditions: S. cerevisiae wt2 strain growth inhibition, stronger effect = higher value
How it was run: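 Values express reduction in yeast growth under compound treatment, referenced to vehicle-treated cells.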

[13] = NCI Yeast Anticancer Drug Screen. Data for the mlh1 strain (AID 171);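 note: 0% = growth of vehicle-treated control cultures of the same strain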; conditions: S. cerevisiae mlh1 strain growth inhibition, stronger effect = higher value
How it was run: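 Steps: expose the defined-mutant yeast strain to compound; expose a parallel culture to vehicle; measure growth; express compound effect as inhibition relative to the vehicle culture.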

[14] = NCI Yeast Anticancer Drug Screen. Data for the sgs1 strain (AID 173);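 note: 0% = growth of vehicle-only control cultures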; conditions: S. cerevisiae sgs1 mutant, stronger effect = higher value
How it was run: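 Treat defined-mutant yeast with compound; measure growth; calculate inhibition relative to vehicle-treated cells.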

[15] = NCI Yeast Anticancer Drug Screen. Data for the mlh1 rad18 strain (AID 175); conditions: S. cerevisiae mlh1 rad18 strain growth inhibition, stronger effect = higher value
How it was run: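 Test agents were incubated with a yeast strain of defined genotype (DNA damage repair defect). Inhibition of growth was derived by comparison with vehicle-exposed cultures.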

[16] = NCI Yeast Anticancer Drug Screen. Data for the rad18 strain (AID 177); conditions: S. cerevisiae rad18 mutant growth inhibition, stronger effect = higher value
How it was run: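 A genetically defined yeast mutant impaired in DNA damage repair was treated with test compounds, then its growth was measured against cultures receiving vehicle alone.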

[17] = at 5.0 µM (retest, dose inferred, filed as 0.5)
[18] = at 50.0 µM (retest, dose inferred, filed as 5.0)

Measured: growth inhibition

O=C1c2ccccc2C(=O)C(Cl)C1Cl (stereo not drawn)
inactive: [1]; at 1.2 µM 1% | [1]; at 3.7 µM 15% | [2]; at 1.2 µM 7% | [2]; at 3.7 µM 18% | [3]; at 1.2 µM 7% | [3]; at 3.7 µM 36% | [4]; at 1.2 µM 7% | [4]; at 3.7 µM 13% | [5]; at 1.2 µM 5% | [5]; at 3.7 µM 36% | [5]; [17] 29% | [6]; at 1.2 µM 9% | [6]; at 3.7 µM 22% | [6]; [17] 34% | [7]; at 1.2 µM 7% | [7]; at 3.7 µM 18% | [8]; [17] 33% | [9]; at 1.2 µM 4% | [9]; at 3.7 µM 10% | [10]; [17] 10% | [11]; at 1.2 µM 13% | [11]; at 3.7 µM 35% | [12]; at 1.2 µM 9% | [12]; at 3.7 µM 24% | [13]; at 1.2 µM 1% | [13]; at 3.7 µM 4% | [14]; at 1.2 µM 4% | [14]; at 3.7 µM 15% | [15]; [17] 21% | [16]; at 1.2 µM 1% | [16]; at 3.7 µM 10%
active: [1]; at 11.0 µM 88% | [1]; at 33.0 µM 99% | [1]; at 100.0 µM 98% | [2]; at 11.0 µM 72% | [2]; at 33.0 µM 99% | [2]; at 100.0 µM 99% | [3]; at 11.0 µM 98% | [3]; at 33.0 µM 99% | [3]; at 100.0 µM 98% | [4]; at 11.0 µM 99% | [4]; at 33.0 µM 99% | [4]; at 100.0 µM 99% | [5]; at 11.0 µM 98% | [5]; at 33.0 µM 99% | [5]; [18] 99% | [5]; at 50.0 µM 99.2% | [5]; at 100.0 µM 99% | [6]; at 11.0 µM 90% | [6]; at 33.0 µM 99% | [6]; [18] 99% | [6]; at 50.0 µM 99.4% | [6]; at 100.0 µM 99% | [7]; at 11.0 µM 92% | [7]; at 33.0 µM 99% | [7]; at 100.0 µM 99% | [8]; [18] 99% | [8]; at 50.0 µM 99.5% | [9]; at 11.0 µM 71% | [9]; at 33.0 µM 99% | [9]; at 100.0 µM 98% | [10]; [18] 99% | [10]; at 50.0 µM 99.1% | [11]; [17] 88% | [11]; at 11.0 µM 98% | [11]; at 33.0 µM 99% | [11]; [18] 99% | [11]; at 50.0 µM 99.3% | [11]; at 100.0 µM 99% | [12]; at 11.0 µM 82% | [12]; at 33.0 µM 99% | [12]; at 100.0 µM 99% | [13]; at 11.0 µM 93% | [13]; at 33.0 µM 99% | [13]; at 100.0 µM 99% | [14]; at 11.0 µM 89% | [14]; at 33.0 µM 99% | [14]; at 100.0 µM 99% | [15]; [18] 99% | [15]; at 50.0 µM 99.3% | [16]; at 11.0 µM 91% | [16]; at 33.0 µM 99% | [16]; at 100.0 µM 99%
